Screening results (PubChem BioAssay)
Only some compounds are listed: those with a hit (about 1.5% of all), similar ones and a draw of the others.
MEX-5 binding: C. elegans MEX-5 TCR-2 RNA binding activity; hit rate 0.38% among 300,000; Q9XUB2; AID 1832; activity score (negative = inhibition of binding), % at 10 µM; MEX-5/FITC-TCR2 RNA binding, fluorescence polarization; active compounds read low;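 active = inhibition past about -25% in most replicates, and total fluorescence under double the plate's negative control median, limit read from the data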;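 note: 0% = DMSO and -100% = 5 µM competing unlabeled TCR2 RNA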
Bcl-xL primary: Bcl-xL (human) inhibition; inhibition, % at 10.9 µM; GST-Bcl-xL / FITC-Bim BH3 peptide fluorescence polarization; hit rate 0.7% among 320,000;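 active = inhibition above the mean of all tested compounds plus 3 SD, cutoff set per campaign, cut at about 30% in these data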;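 note: 0% = DMSO wells and 100% = unlabeled Bim-BH3 peptide competitor; inhibitors lower millipolarization by displacing the labeled peptide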
GLD-1 TGE inh: GLD-1-TGE RNA interaction inhibition (C. elegans); purified GLD-1 + fluorescein TGE RNA, fluorescence polarization; AID 2280; hit rate 0.44% among 320,000; Q17339; inhibition, % at 5.96 µM;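 active = percent inhibition above a per-plate cutoff, the plate mean of test compounds plus 3 SD, cut at about 30% in these data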;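 note: 0% = DMSO wells with GLD-1 and probe and 100% = wells lacking GLD-1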
Target sequence (Q17339 whole entry, looked up): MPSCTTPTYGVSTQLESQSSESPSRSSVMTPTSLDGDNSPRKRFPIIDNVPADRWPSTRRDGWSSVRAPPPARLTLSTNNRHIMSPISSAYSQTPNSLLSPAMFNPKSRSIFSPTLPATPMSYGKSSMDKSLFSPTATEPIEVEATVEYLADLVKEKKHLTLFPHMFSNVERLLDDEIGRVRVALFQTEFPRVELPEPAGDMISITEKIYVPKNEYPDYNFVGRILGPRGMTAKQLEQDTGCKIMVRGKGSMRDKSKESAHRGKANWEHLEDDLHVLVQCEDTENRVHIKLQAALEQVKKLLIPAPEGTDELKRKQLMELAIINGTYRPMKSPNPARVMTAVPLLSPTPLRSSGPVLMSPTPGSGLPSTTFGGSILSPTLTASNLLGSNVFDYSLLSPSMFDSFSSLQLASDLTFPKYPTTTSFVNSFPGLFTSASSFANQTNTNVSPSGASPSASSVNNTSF
EBV gp42 block: blocks Epstein-Barr virus glycoprotein 42 binding; inhibition, % (tested at 21.74 µM); Fluorescence polarization binding assay, mP read-out; Q1HVG2; hit rate 0.42% among 220,000; in the data active = inhibition above about 50%
E coli Lon inh: E. coli protease La inhibition; P0A9M0; purified E. coli Lon protease, fluorescence polarization; inhibition, % at 7.94 µM; hit rate 0.42% among 360,000; AID 602123; in the data active = inhibition above about 13%, passing the limit was not always enough;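 note: 0% = enzyme with probe and DMSO and 100% = no enzyme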
MCL1-BIM inh: disrupts human MCL1 binding to BIM-BH3 peptide; AID 2057; GST-MCL1 / FITC-Bim-BH3 fluorescence polarization; Q07820; hit rate 0.68% among 320,000; inhibition, % at 10.9 µM;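 active = inhibition above the mean inhibition of all tested compounds plus 3 SD, set per campaign, cut at about 40% in these data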;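 note: 0% = DMSO wells and 100% = unlabeled Bim-BH3 peptide control; higher means more loss of mP so more displacement of Bim peptide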
E coli Lon conf: E. coli Lon inhibition confirmation; shares compounds with E coli Lon inh; AID 602230; hit rate 31% among 1,400; purified E. coli Lon, fluorescence polarization; inhibition, % at 7.94 µM; in the data active = inhibition above about 16%;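 note: 0% = enzyme with probe and DMSO and 100% = no enzyme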
An asterisk follows results filed as active; . = not tested or not shown.

SMILES	MEX-5 binding	Bcl-xL primary	GLD-1 TGE inh	EBV gp42 block	E coli Lon inh	MCL1-BIM inh	E coli Lon conf
c1cc(-c2ccoc2)n2ccnc2c1	.	.	.	.	73*	.	13
O=C1C(NS(=O)(=O)c2cccs2)=C(N2CCN(c3cccc(Cl)c3)CC2)C(=O)c2ccccc21	0	26	14	-2	19*	26	32*
CCOC(=O)C1CCCN(C(=O)c2cc(S(=O)(=O)N3CCCCC3)ccc2Cl)C1 (stereo not drawn)	1	2	2	.	-1	1	.
O=c1oc2ccccc2c(O)c1Sc1ccc(Cl)cc1	3	4	-4	.	-11	3	.
CC(=O)Oc1ccccc1C(=O)C=Cc1cccc([N+](=O)[O-])c1	.	.	.	.	-4	.	.
Cc1ccc(NC(=O)CSCC(=O)Nc2nnc(C)s2)cc1	-5	0	-1	.	1	3	.
Nc1nnc2cc(Br)ccc2n1	.	.	.	.	66*	.	33*
O=C(/C=C/c1ccc(OC(F)F)cc1)OCC(=O)N1CCc2ccccc21	-1	-12	0	.	17*	-21	2
COc1cccc(/C=N/NC(=O)c2ccc(=O)n(C)c2)c1OC	0	-1	0	-7	22*	6	4
COc1ccccc1-c1csc(C(C)(O)c2ccccc2)n1 (stereo not drawn)	.	.	.	.	-3	.	.
COc1ccc(NC(=O)CNC(c2ccccc2)c2ccccc2)cc1Cl	1	2	-3	.	18*	-1	-8
COc1ccc(NC(=O)/C=C/c2cccc(C(F)(F)F)c2)cn1	-4	9	9	.	1	4	.
COCC(=O)Nc1ccc(S(=O)(=O)Nc2onc(C)c2C)cc1	.	.	.	.	62*	.	-7
CCOC(=O)c1c2c(c(=S)n(-c3ccccc3)c1N)CCC2	0	7	11	1	24*	6	-4
CC(C)(C)c1ccc(OCCNC(=O)c2ncn[nH]2)cc1	4	4	6	-13	0	2	.
CCOC(=O)C(=C1Nc2ccccc2N1)n1c(-c2ccco2)nc2ccccc21	.	.	.	.	41*	.	20*
O=C(CSCc1cc(=O)n2ccsc2n1)Nc1ccc(F)cc1	-1	2	1	.	66*	0	3
Cc1ccc(Cl)c(NC(=O)COC(=O)c2cc[n+]([O-])cc2)c1Cl	.	.	-10	.	0	.	.
CC(C)(C)c1cc[n+](C2=C([O-])c3ccccc3C(=O)/C2=N\S(=O)(=O)c2ccccc2)cc1	-3	2	2	3	0	-6	.
CCOC(=O)C(=CNc1ccc(OC)cc1[N+](=O)[O-])C(=O)OCC	0	-1	-1	-7	3	2	.
CN1CCC(N(C)C(=O)c2cc(S(=O)(=O)N(C)c3ccccc3)ccc2Cl)CC1	.	.	6	.	-20	.	.
CC(C)C(C(=O)O)N1C(=O)C2C3CCC(C3)C2C1=O (stereo not drawn)	.	.	.	.	1	.	.
COc1ccc(Cl)cc1NC(=O)N1CCC(C)CC1	-2	6	5	4	-5	10	.
O=C(CCS(=O)(=O)Cc1ccccc1F)N1CCc2ccccc2C1	-1	8	-1	-8	18*	6	-17
O=C(CCOc1ccccc1)Nc1ccnn1C1CCN(Cc2ccc(F)cc2)CC1	-2	3	-2	.	-10	0	.
SMILES	MEX-5 binding	Bcl-xL primary	GLD-1 TGE inh	EBV gp42 block	E coli Lon inh	MCL1-BIM inh	E coli Lon conf
O=C(c1[nH]ncc1-c1cccc(Br)c1)C1CO1 (stereo not drawn)	2	3	6	-13	1	1	.
CCOc1ccc(/C(O)=C2/C(=O)C(=O)N(c3ccccn3)C2c2ccc(C)cc2)c(C)c1 (stereo not drawn)	0	-2	1	.	26*	-7	-5
CCOC(=O)C1CCCN(C(=O)C2COc3ccccc3O2)C1 (stereo not drawn)	.	.	.	.	1	.	.
COc1cc(/C=C2\S/C(=N/S(=O)(=O)Cc3ccccc3)NC2=O)c([N+](=O)[O-])cc1OC	0	28	19	-9	-10	23	.
CCOCCCn1c(=N)c(C(N)=S)cc2c(=O)n3cccc(C)c3nc21	-2	23	-4	-19	-13	30	.
Cc1ccc(NC(=O)CSc2nnc(-c3ccncc3)n2C)cc1C	2	3	3	-8	33*	1	-6
Cc1ccc(C(=O)N/C(=C\c2cn(C)c3ccccc23)C(=O)NCCCN2CCOCC2)cc1	1	5	-4	.	-1	3	.
COc1ccccc1N1CCN(C(=O)c2c(-c3ccccc3)noc2C)CC1	0	9	7	-7	-3	-2	.
COc1ccc(S(=O)(=O)NCc2ccc3c(c2)cc(C)n3C)cc1	-1	13	11	7	15*	13	10
COc1cc(-c2cc(=O)c3ccc(O)cc3o2)cc(OC)c1OC	.	.	.	.	5	.	.
Cc1ccc(C(O)c2ncc(-c3cccc(C(F)(F)F)c3)[nH]2)cc1 (stereo not drawn)	.	.	.	.	15*	.	2
Cc1cccc(NC(=O)NCC(F)(F)F)n1	-1	3	-2	-10	27*	4	14
CSCCC(NS(=O)(=O)c1cccc(C(F)(F)F)c1)C(=O)N1CCN(C(=O)c2ccco2)CC1 (stereo not drawn)	.	.	.	.	52*	.	2
CCOC(=O)C(=COC(=O)c1ccccc1)NC(=O)Cc1ccccc1	.	.	.	.	-6	.	.
CN1CCc2c(sc(NC(=O)c3ccco3)c2C(N)=O)C1	3	8	-12	.	-7	2	.
CC1(C(=O)Nc2cccc(Oc3ccccc3)c2)CCN1Cc1cccc2c1OCO2 (stereo not drawn)	.	.	.	.	3	.	.
CC1C(=O)N(Cc2cn(CCC3OCCCO3)nn2)CCS(=O)(=O)N1Cc1ccc(-c2ccc(Cl)cc2)cc1 (stereo not drawn)	.	.	.	.	13*	.	24*
CC1C2(C)OC(=N)C(C#N)(C(C)O2)C1(C#N)C#N (stereo not drawn)	-30*	52*	25	11	22*	48*	35*
Cc1cccn2c(=O)c(C=C(C#N)C#N)c(N3CCN(c4ccccc4)CC3)nc12	0	.	.	.	11	.	.
CC(=O)c1c(C)[nH]c(C(=O)CSc2nnc(-c3ccccc3)n2Cc2ccc3c(c2)OCO3)c1C	-2	-6	-4	-9	18*	-14	4
Cc1cc2cc(CN3C(=O)c4ccccc4C3=O)ccc2n1C	0	10	17	-7	25*	14	14
O=C(Nc1cc(S(=O)(=O)N2CCCCCC2)ccc1OCC(F)(F)F)c1cnccn1	.	0	10	.	5	5	.
Cc1cc2cc(CNC(=O)c3cccs3)ccc2n1C	0	14	15	19	27*	14	14
O=C(CNC(=O)c1ccc(-c2ccccc2)cc1)Nc1ccc(S(=O)(=O)Nc2ncccn2)cc1	0	3	8	-7	30*	-2	43*
COc1ccc2[nH]cc(CCNC(=O)CC[C@H]3O[C@@H](n4cc(C)c(=O)[nH]c4=O)C[C@@H]3O)c2c1	.	.	.	.	13*	.	0
